In PubChem BioAssay (NCI):
Where “and” joins values, the source holds several entries; their conditions need not be identical. Identical values can stand only once. About 83,000 compounds went through this panel and 20% of them were active in at least one assay; those are over-represented in the sample as a whole.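 Each cell line was grown in a 96-well plate and treated with one concentration of compound for 48 hours. Values below 10 were considered active.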 Calls of active or inactive are those of the source.

How the values were obtained:
Assay in all cases: NCI-60 one-dose screen, 48 h (100 = growth as untreated, 0 = no growth, -100 = all killed)
Settings in all cases: 10 µM unless noted
[1] = test system: T-47D breast
[2] = test system: BT-549 breast
[3] = test system: MDA-MB-435 melanoma
[4] = test system: SW-620 colon
[5] = test system: MCF7 breast
[6] = test system: HCT-116 colon
[7] = test system: HCC-2998 colon
[8] = test system: KM12 colon
[9] = test system: MDA-MB-468 breast

Measured: growth

CCOC(=O)c1ccc(NC(=S)NC(=O)c2ccc(NC(=O)C(C)C)cc2OC)cc1
inactive: [3] 33.7% | [4] 62.6% | [6] 23.6% | [7] 67.9% | [8] 30.2%
active: [1] -0.757% | [2] -5.7% | [5] 8.31% | [9] 3.97%

CC(=O)C[n+]1cccc2c3ccccc3ccc21
inactive: [1] 77.2% | [2] 107% | [3] 84.6% | [4] 92.3% | [5] 77.7% | [6] 87.4% | [7] 114% | [8] 88.2%
active: [9] 8.54%

O=C(CSc1nnc(-c2ccc(-c3nc4ccccc4[nH]3)cc2)o1)Nc1ccc(Cl)cc1
active: [2] -0.131% | [4] -50.5% | [5] 7.43% | [6] 7.32%
inactive: [1] 23.8% | [3] 18.4% | [7] 59.6% | [8] 22.9% | [9] 54.8%

CCN(C(=O)CN1C(=O)/C(=C/c2ccco2)SC1=S)C1CCS(=O)(=O)C1 (stereo unspecified)
inactive: [1] 78.1% | [2] 97% | [3] 92.2% | [4] 102% | [5] 91.8% | [6] 98.2% | [7] 106% | [8] 103% | [9] 61%

Cc1ccc(Nc2nnc(-c3c[nH]c4ccccc34)o2)c(C)c1
inactive: [1] 44.3% | [2] 29.6% | [4] 30.9% | [5] 14.3%
active: [3] -41.8% | [6] 1.32% | [7] -13.6% | [8] 7.83% | [9] -17%

CN(C)c1nc(NCCNS(=O)(=O)c2ccc(C(=O)/C=C/c3ccc(F)cc3)cc2)nc(N2CCOCC2)n1
active: [2] -24.8% | [3] 3.15% | [4] -48.6% | [6] -96% | [7] -96.5% | [8] -42.5% | [9] -36.6%
inactive: [1] 35.4% | [5] 17.8%

Nc1nn2c(-c3cc4cc(Br)ccc4oc3=O)ccnc2c1N=Nc1ccc(S(N)(=O)=O)cc1
inactive: [1] 77% | [2] 128% | [3] 78.5% | [4] 58.6% | [5] 71.4% | [6] 56% | [7] 54.8% | [8] 48.3% | [9] 64.7%

COc1ccc2[nH]c(=O)c(CSc3ccccc3Nc3nccc(-c4ccc(Cl)cc4)n3)cc2c1
inactive: [1] 38% | [2] 31.6% | [3] 28.3% | [4] 50.3% | [6] 11.9% | [7] 37.6% | [8] 31.9% | [9] 17.3%
active: [5] 7.48%

O=C(CSc1nc2sc3c(c2c(=O)n1-c1ccc(Cl)cc1)CCCC3)N/N=C/C=C/c1ccccc1
active: [1] -24.5% | [2] -73.7% | [3] -50.1% | [4] -55.5% | [6] -13.5% | [7] 6.29% | [9] -81.6%
inactive: [5] 12.6% | [8] 39.9%

COc1cccc(NC(=O)c2ccc(NC(=O)CCl)s2)c1
active: [3] 2.66% | [4] 3.86% | [5] 5.63% | [6] -27.4% | [9] -14.7%
inactive: [1] 26.2% | [2] 27.2% | [7] 80.6% | [8] 42.4%

CN(C)c1ccc(/C=C/c2n(Cc3ccc4ccccc4c3)c3ccccc3[n+]2Cc2ccc3ccccc3c2)cc1
active: [1] -55.3% | [2] -87.1% | [3] -94.7% | [4] -65.4% | [5] -67.3% | [6] -62.7% | [7] -89.1% | [8] -29.9% | [9] -82.2%

Cc1ccc(C(=O)Nc2cc(-c3ccccc3)cc(C(F)(F)F)c2)cc1C#Cc1cnc2cccnn12
inactive: [1] 42.3% | [2] 139% | [3] 45.3% | [4] 66.7% | [5] 39.9% | [6] 32.2% | [7] 85.3% | [8] 41.9% | [9] 62.9%

Cc1ccccc1Nc1nnc(-c2c[nH]c3ccccc23)o1
active: [3] -47.2% | [9] -35.5%
inactive: [1] 39.7% | [2] 17.7% | [4] 19.6% | [5] 21.8% | [6] 19.3% | [7] 11.3% | [8] 25%

NC1(c2ccc(-c3ccc4ncnc(NCc5ccccc5)c4c3)cn2)COC1
inactive: [1] 108% and 107% | [2] 109% and 106% | [3] 106% and 107% | [4] 114% and 106% | [5] 102% and 99.5% | [6] 109% and 116% | [7] 117% and 113% | [8] 101% and 88.5% | [9] 102% and 103%

NNc1ncnc2sc3c(c12)CCN(Cc1ccccc1)C3
inactive: [1] 24.8% | [2] 55% | [3] 77.7% | [4] 46.6% | [6] 42.6% | [7] 52.1% | [8] 53.8% | [9] 13.2%
active: [5] 9.55%

O=c1[nH]c2ccccc2cc1CSc1ccccc1Nc1nccc(-c2ccc3c(c2)OCO3)n1
inactive: [1] 83.6% | [2] 67.6% | [3] 98.8% | [4] 93.2% | [5] 69.2% | [6] 93.2% | [7] 116% | [8] 99.3% | [9] 84.4%

O=C(CSc1nnc(-c2ccc(-c3nc4ccc(Cl)cc4[nH]3)cc2)o1)Nc1ccc(Br)cc1
active: [2] -1.46% | [6] 8.26%
inactive: [1] 41.4% | [3] 28.6% | [4] 17.9% | [5] 20.4% | [7] 76.9% | [8] 18.9% | [9] 50.8%

CCCCN1C(=O)/C(=C\C(=O)c2cc3ccccc3oc2=O)c2ccccc21
active: [4] -47.6%
inactive: [1] 23.6% | [2] 48% | [3] 84.2% | [5] 41% | [6] 51.3% | [7] 93.9% | [8] 85% | [9] 18.1%

O=C(CSc1nnc(-c2ccc(-c3nc4ccc(Cl)cc4[nH]3)cc2)o1)Nc1ccccc1
active: [4] 0.173% | [6] 5.65%
inactive: [1] 93.3% | [2] 80% | [3] 17.5% | [5] 33.3% | [7] 98.9% | [8] 34.1% | [9] 90.9%

COc1sc(/C=N/NC(=O)c2[nH]c3ccc(Br)cc3c2-c2ccccc2)cc1Br
active: [2] -29.1% | [3] -26.5% | [4] 6.77% | [5] 4.42% | [6] -5.78% | [7] 8.54% | [8] 2.33% | [9] -14.5%
inactive: [1] 62%

Cc1[nH]nc2ccc3nc(-c4cn[nH]c4C(F)(F)F)c4c(c3c12)CCCC4
active: [1] 3.05% | [2] -82.4% | [4] -31.1% | [5] 5.54% | [6] -49% | [7] -16.6% | [8] 9.09% | [9] -45.6%
inactive: [3] 21.6%

COc1cc(CNC(=O)C[C@H](C)CCC=C(C)C)ccc1OCc1cn(-c2ccc(Br)cc2)nn1
inactive: [1] 49.3% | [2] 93.6% | [3] 98.3% | [4] 91.7% | [5] 60.2% | [6] 41.9% | [7] 95.8% | [8] 94.6% | [9] 46.7%

COc1cc(CNC(=O)[C@]23CCC(C)(C)CC2C2=CCC4[C@@]5(C)CCC(OC(C)=O)C(C)(C)C5CC[C@@]4(C)[C@]2(C)CC3)ccc1OCc1cn(-c2ccc(Cl)cc2Cl)nn1 (stereo partly specified)
inactive: [1] 85.1% | [2] 118% | [3] 105% | [4] 106% | [5] 86.5% | [6] 98.2% | [7] 122% | [8] 101% | [9] 112%

O=C(CSc1nc2sc3c(c2c(=O)n1-c1ccc(Cl)cc1)CCCC3)NNC(=O)c1ccc(Br)cc1
inactive: [1] 58.5% | [2] 74.5% | [3] 97.3% | [4] 76.1% | [5] 54.1% | [6] 64% | [7] 108% | [8] 96.6% | [9] 69.7%

O=C(Nc1nc2ccccc2s1)Nc1ccccc1Cl
inactive: [1] 68% | [2] 129% | [3] 100% | [4] 96.8% | [5] 69% | [6] 79.7% | [7] 97.3% | [8] 93.1% | [9] 97%

Fc1ccc(Nc2nnc(-c3c[nH]c4ccccc34)o2)cc1
inactive: [1] 47.2% | [2] 67.3% | [3] 89.8% | [4] 100% | [5] 49.9% | [6] 90.3% | [7] 98.5% | [8] 64.4% | [9] 32.6%

S=C(Nc1ccccc1)Nc1ccc(OCc2nc3ccc(Cl)cc3[nH]2)cc1
inactive: [1] 51.5% | [2] 78.8% | [3] 75.2% | [4] 73% | [5] 24.8% | [6] 77.5% | [7] 104% | [8] 74.7% | [9] 12.1%

CNc1nc2ccccc2n2c(-c3ccc(O)c(O)c3)cnc12
active: [2] -22.3% | [3] -9.22% | [5] 4.34% | [6] 2.74% | [8] -0.402% | [9] 5.66%
inactive: [1] 42.2% | [4] 24.6% | [7] 19.9%

S=C(NCCc1ccccc1)Nc1ccc(OCc2nc3ccc(Cl)cc3[nH]2)cc1
active: [5] 7.94% | [7] 3.57%
inactive: [1] 34.9% | [2] 45.9% | [3] 36.6% | [4] 37% | [6] 18.9% | [8] 18.6% | [9] 21.7%

Fc1ccc(N2CC(Cn3c(C(F)(F)F)cc4c(Cl)ncnc43)C2)c(F)c1
inactive: [1] 56.8% | [3] 15.9% | [5] 57.7% | [8] 99.5%
active: [2] -84.5% | [4] -79.6% | [6] -92.1% | [7] -91.4% | [9] -50.5%

O=c1[nH]c2ccccc2cc1COc1ccc(Nc2nccc(-c3ccc(Cl)cc3)n2)cc1
inactive: [1] 92.2% | [2] 99.3% | [3] 102% | [4] 105% | [5] 91.3% | [6] 96.4% | [7] 116% | [8] 99.3% | [9] 89.6%

Cc1ccc2c(c1)/C(=C/C(=O)c1cc3ccccc3oc1=O)C(=O)N2
inactive: [1] 72.8% | [2] 68.8% | [3] 75.5% | [5] 55.9% | [6] 18.9% | [7] 106% | [8] 86.9%
active: [4] -94.7% | [9] -69.3%

Nc1nn2c(-c3cc4cc(Br)ccc4oc3=O)ccnc2c1N=Nc1ccc(Br)cc1
inactive: [1] 29.2% | [2] 40.7% | [3] 69.5% | [4] 43.2% | [5] 39.5% | [6] 16.2% | [7] 39.2% | [8] 51.7% | [9] 39%

CC[C@@]12CC(C(=O)OC)=C3Nc4cc5c(cc4[C@@]34CCN(C[C@H]3O[C@H]31)[C@@H]24)[C@@H]1[C@H](O5)[C@@H](O)[C@@]2(CC)CC(C(=O)OC)=C3Nc4cc(O)ccc4[C@@]34CCN1[C@@H]24
active: [1] -37.5% | [2] -87.6% | [3] -54.3% | [4] -71.1% | [5] -56.8% | [6] -50.4% | [7] -85.4% | [8] -46.6% | [9] -78.5%

Cc1ccc2nc(COc3ccc(C(=O)NNC(=O)Nc4ccc(Cl)c(C(F)(F)F)c4)cc3)[nH]c2c1
inactive: [4] 43.4% | [5] 53.4% | [7] 70.1% | [8] 24.9%
active: [1] -24.8% | [2] -2.01% | [3] 8.76% | [6] 4.51% | [9] -56.9%

CCC(=O)c1cc(C(=O)OC)c2ccc3c4ccccc4ccc3n12
inactive: [1] 75.8% | [2] 112% | [3] 93.6% | [4] 84.4% | [5] 80.5% | [6] 35% | [7] 99.8% | [8] 84.7% | [9] 83.6%

O=S(=O)(c1nc(-c2ccc(Br)cc2)oc1-c1ccc(Cl)cc1)N1CCCC(O)C1 (stereo unspecified)
inactive: [1] 28.8% | [2] 76.1% | [3] 60% | [4] 57% | [5] 41.5% | [6] 42.5% | [7] 33.8% | [8] 39% | [9] 45.6%

CN1CCN(CCS(=O)(=O)Nc2cc(-c3ccc4ncnc(Nc5ccc(F)c(Cl)c5)c4c3)cnc2Cl)CC1
inactive: [4] 36.2% | [5] 10.2% | [6] 27.8% | [8] 46.4%
active: [1] -6.97% | [2] -53% | [3] 0.425% | [7] -8.06% | [9] -75.1%

Cc1cc(Cl)ccc1NC(=O)Nc1ccc(-c2ccc3c(c2)NC(=O)/C3=C\c2ccc[nH]2)cc1
inactive: [1] 26.4% | [2] 79.1% | [3] 98.6% | [4] 89.3% | [5] 18.7% | [6] 108% | [7] 118% | [8] 25.8%
active: [9] -2.85%
